CYP2C9 activ = human CYP2C9 activators, primary screen, biochemical, luminescence. recombinant CYP2C9, luciferin-H conversion; hits give high values; factor 1 = untreated enzyme, 0 = blocked. actives 1.4% (n = 96,000). Cytochrome P450 2C9 (Homo sapiens), P11712. activation factor at 5 µM;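 active means activation factor of 2 or more for CYP2C9 at a 5 µM dose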
Target sequence (P11712 whole entry, looked up): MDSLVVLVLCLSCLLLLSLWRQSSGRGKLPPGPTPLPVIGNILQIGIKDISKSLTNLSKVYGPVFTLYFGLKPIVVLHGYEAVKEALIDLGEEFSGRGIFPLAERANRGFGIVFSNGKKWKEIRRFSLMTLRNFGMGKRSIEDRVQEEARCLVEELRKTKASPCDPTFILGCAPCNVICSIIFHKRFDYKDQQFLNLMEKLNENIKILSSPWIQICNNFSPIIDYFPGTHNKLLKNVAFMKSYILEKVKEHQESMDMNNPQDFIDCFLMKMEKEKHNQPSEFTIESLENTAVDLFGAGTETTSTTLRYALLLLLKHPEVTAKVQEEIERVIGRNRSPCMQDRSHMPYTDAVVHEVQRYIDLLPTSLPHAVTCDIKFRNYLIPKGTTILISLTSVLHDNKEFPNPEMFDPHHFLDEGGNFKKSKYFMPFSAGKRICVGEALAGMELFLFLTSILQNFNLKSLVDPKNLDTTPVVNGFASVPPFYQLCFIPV
CYP2C19 act = human CYP2C19 activators, primary screen, biochemical, luminescence | activation factor at 5 µM | Cytochrome P450 2C19 (Homo sapiens), P33261 | AID 1025, 2008 | recombinant CYP2C19, luciferin-H EGE luminescence; hits give high values; 0 = fully inhibited enzyme, 1 = untreated enzyme | 96,000 tested, under 10 active;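 active means activation factor of at least 2 at 5 µM in the primary screen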
Cav3 T inh = Cav3.2 calcium influx blockers – cell-based, Fluo-4 calcium fluorescence, FDSS, MLSMR library, primary screen | Cav3.2-expressing cells; hits give low values | B-score at 10 µM | actives 4% (n = 100,000) | AID 449739, 2010 | Voltage-dependent T-type calcium channel subunit alpha-1H (Homo sapiens), O95180;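 active means single-dose well whose peak fluorescence ratio is a statistical outlier from its plate by either plate-standardised score or position-corrected B-score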
CYP2C19 inh = blockers of cytochrome P450 2C19 activity – biochemical, luminescence, ADME assay, primary screen | P33261 | CYP2C19 Supersomes, luciferin-H EGE luminescence, 30 min | inhibition, % at 5 µM | actives 21% (n = 96,000);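 active means CYP2C19 inhibition above a set limit at 5 µM in the primary screen, cut at about 50% in these data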
CYP2C9 inh = blockers of cytochrome P450 2C9 activity – biochemical, luminescence, ADME assay, primary screen | actives 20% (n = 96,000) | P11712 | AID 777, 2007 | inhibition, % at 5 µM | CYP2C9 Supersomes, luciferin-H conversion;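 active means blocking of liver enzyme CYP2C9 beyond about 50% at 5 µM, limit read from the data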
Of the large screens only hits and unclear results are named; the others gave an inactive call. Shown are actives, neighbours in structure and some others; about 27% of the full set was active somewhere.

O=C(c1cccnc1)N1CCN(Cc2cccc(Br)c2)CC1	CYP2C19 inh 94.3
COCc1cc(C)nc2sc(C(=O)N3CCCC3)c(N)c12	none
O=C(Nc1ccc(S(=O)(=O)N2CCCCC2)cc1)c1ccncc1	CYP2C19 inh 99, CYP2C9 inh 98
Cc1ccc(C(=O)NCc2ccc3c(c2)OCO3)cc1S(=O)(=O)N1CCOCC1	CYP2C19 inh 66, CYP2C9 inh 76
CCn1c(SCc2cccc(C(F)(F)F)c2)nnc1-c1ccco1	none (no result: CYP2C9 activ, CYP2C19 act, CYP2C19 inh, CYP2C9 inh)
CCOC(=O)c1ccc(Nc2nc(-c3cccnc3)nc3ccccc23)cc1	CYP2C19 inh 66, CYP2C9 inh 79
CCn1c(COc2cccc3ccccc23)nnc1SCC(=O)OC1CCCCC1	Cav3 T inh -5.6, CYP2C19 inh 88
CN(C[C@H](Cc1ccccc1)N(C[C@H](Cc1ccccc1)N(CC1(c2ccccc2)CC1)N=O)N=O)N=O	none (no result: CYP2C9 activ, CYP2C19 act, CYP2C19 inh, CYP2C9 inh)
C=CCn1c(C)cc(C(=O)COc2nncc3ccccc23)c1C	CYP2C9 activ 2, CYP2C19 inh 61
CCOC(=O)C1CCCN(c2c(Nc3cccc(C)c3)c(=O)c2=O)C1 (stereo not given)	CYP2C9 inh 52
O=C1c2ccccc2-c2cccc(NS(=O)(=O)c3ccc(C(F)(F)F)cc3)c21	CYP2C9 inh 88.1
Cc1ccc(/C=c2\sc3nc(-c4ccco4)nn3c2=O)o1	none
C=C(C)CN(CC)c1nc(N)c2c(N)nc3c(c2c1C#N)CC(=O)N3C12CC3CC(CC(C3)C1)C2	CYP2C9 inh 92
CCCc1nc(SCc2ccccn2)c2c(=O)n(C)c(=O)n(C)c2n1	CYP2C9 inh 70.9
CS(=O)(=O)c1ccc2nc(NC(NC(=O)c3ccco3)(C(F)(F)F)C(F)(F)F)sc2c1	CYP2C19 inh 50, CYP2C9 inh 99 (no result: Cav3 T inh)
NS(=O)(=O)c1ccc(CNC(=O)CC23CC4CC(CC(C4)C2)C3)cc1	none (no result: Cav3 T inh)
COC(=O)CSC(C(=O)Nc1ccc(C)c(C)c1)c1ccccc1 (stereo not given)	CYP2C19 inh 92, CYP2C9 inh 60
Cc1ccc(Nc2cc(C)nc(-c3ccccc3O)n2)cc1	CYP2C9 inh 55
CC(C)Sc1nnc([C@H](Cc2c[nH]c3ccccc23)NC(=O)OC(C)(C)C)o1	Cav3 T inh -4.1
O=C(O/N=C/c1cccc([N+](=O)[O-])c1)C1CC1	none
C=CCN1C=CC(=C/C=C(/C#N)C(=O)OCC)C=C1	Cav3 T inh -6.4 (no result: CYP2C9 activ, CYP2C19 act, CYP2C19 inh, CYP2C9 inh)
CCCOc1ccc(S(=O)(=O)n2cc(Br)c(=O)[nH]c2=O)cc1	CYP2C9 inh 98
CCCCCCCCN1[C@@H](CC(=O)OC)c2cc(C(F)(F)F)ccc2S1(=O)=O	none (no result: CYP2C9 activ, CYP2C19 act, CYP2C19 inh, CYP2C9 inh)
CCOC(=O)CSc1nnc(CNC(=O)c2ccco2)n1C	none
COc1cc(OC)cc(N(C(=O)c2ccco2)C(C(=O)NC2CCCC2)c2ccc(N(C)C)cc2)c1 (stereo not given)	none
COCC(=O)Nc1nnc(Cc2ccc(OC)cc2)s1	none (no result: CYP2C9 activ, CYP2C19 act, CYP2C19 inh, CYP2C9 inh)
CCOc1ccc(-n2c(=S)sc3c(=O)[nH]c(SCC(=O)N4CCC(C)CC4)nc32)cc1	CYP2C9 inh 97
CCOc1ccc(S(=O)(=O)N2CCN(c3ccc(C)cc3C)CC2)cc1	CYP2C19 inh 54, CYP2C9 inh 80
COc1ccnc(NCc2ccc(Cl)cc2)c1C#N	CYP2C19 inh 100
C=CCn1cc(C(=O)NCCCOC)c(=O)c2cc(S(=O)(=O)N(CC)CC)ccc21	CYP2C9 inh 59
COC(=O)c1ccc(NC(=O)COc2ccc(C3C(C#N)=C(N)Oc4c3ccc3ccccc43)cc2OC)cc1 (stereo not given)	none (no result: CYP2C9 activ, CYP2C19 act, CYP2C19 inh, CYP2C9 inh)
CCOc1ccccc1C1CC(=O)NC(SCC(=O)Nc2nccs2)=C1C#N (stereo not given)	CYP2C19 inh 60, CYP2C9 inh 67
COc1ccc(S(=O)(=O)NC(C)C(=O)Nc2ccccc2F)cc1 (stereo not given)	none
Brc1cccc(OCCn2ccnc2)c1	CYP2C19 inh 93, CYP2C9 inh 64
N#C/C(=N\Nc1ccc(Cl)cc1)C(=O)c1ccccc1	Cav3 T inh -5.55, CYP2C19 inh 68.7
Cc1ccc(N2CCN(CCc3nc4cc(NC(=O)c5ccco5)ccc4n3C)CC2)cc1	CYP2C9 inh 69 (no result: Cav3 T inh)
CCCCNC(=O)Nc1cc(C(F)(F)F)c[nH]c1=O	none
O=C(Nc1cccc(Cl)c1)OCCN1CCN(Cc2ccccc2)CCC1=O	none (no result: CYP2C9 activ, CYP2C19 act, CYP2C19 inh, CYP2C9 inh)
CCCNS(=O)(=O)c1ccc(OCC(=O)Nc2ccccc2F)cc1	none (no result: CYP2C9 activ, CYP2C19 act, CYP2C19 inh, CYP2C9 inh)
CCOC(=O)N1CCC(NS(=O)(=O)c2cc(Br)cc3c2N(C(=O)CC)CC3)CC1	none (no result: Cav3 T inh)
O=C(OC(C(=O)NCc1ccc2c(c1)OCO2)c1ccc(Cl)cc1)c1ccco1 (stereo not given)	CYP2C19 inh 85, CYP2C9 inh 98
Cc1ccccc1NS(=O)(=O)c1ccc(OCC(=O)N2CCCCC2)cc1	none
COC(=O)CCC(NC(=O)OCc1ccccc1)C(=O)NC(CC(C)C)C(=O)OC (stereo not given)	CYP2C9 inh 68
CC1(NC(=O)c2cc(S(=O)(=O)N3CCCCC3)ccc2Cl)CCS(=O)(=O)C1 (stereo not given)	none
CC(C)c1nc(CN(C)C(=O)N[C@H](C(=O)N[C@@H](Cc2ccccc2)C[C@H](O)[C@H](Cc2ccccc2)NC(=O)OCc2cncs2)C(C)C)cs1	Cav3 T inh -5.6 (no result: CYP2C9 activ, CYP2C19 act, CYP2C19 inh, CYP2C9 inh)
CCOC(=O)c1sc2nccc(N(C)C)c2c1N=CN(C)C	none
CC1CCN(C(=O)CSc2nnc(Cc3cc(=O)[nH]c(=O)[nH]3)n2-c2ccc(Cl)cc2)CC1	none
COC(=O)c1cc2ccsc2n1CC(=O)N1CCCc2ccccc21	CYP2C19 inh 94.6, CYP2C9 inh 93.4
CCOC(=O)C1=C(C)N(CCCC(=O)O)C(=O)NC1c1ccc(Br)cc1 (stereo not given)	none (no result: CYP2C9 activ, CYP2C19 act, CYP2C19 inh, CYP2C9 inh)
CCOc1ccc(NC(=O)C2CC(=O)N(C(C)C)C2)cc1 (stereo not given)	none (no result: Cav3 T inh)
O=C(CN(C(=O)Cn1nnc(-c2cccs2)n1)c1ccc2c(c1)OCCO2)NCc1ccccc1	CYP2C19 inh 60, CYP2C9 inh 96
O=C(CNC(=O)c1cnccn1)Nc1ccc(F)c(F)c1F	none
O=C(Nc1nc(-c2ccccc2)cs1)C1CCCO1 (stereo not given)	CYP2C19 inh 62.2, CYP2C9 inh 54.3
c1ccc2[nH]c(CN3CCCCCC3)nc2c1	CYP2C19 inh 63.9
O=C(Nc1ccc(Cl)cc1)OCc1ccccn1	none (no result: CYP2C9 activ, CYP2C19 act, CYP2C19 inh, CYP2C9 inh)
O=C1NC(=O)C2(COC3(CCCC3)OC2)S1	none
COC(=O)C1=C(C(=O)OC)[C@@H]2Nc3ccccc3[C@@]23C[C@@H](C(=O)OC)N(C(C)=O)C3=N1	none (no result: CYP2C9 activ, CYP2C19 act, CYP2C19 inh, CYP2C9 inh)
CCOC(=O)c1c(OCC)[nH]c2c1cc(O)c1ccccc12	none
O=c1cc(O)nc(SCc2ccc(Cl)cc2)[nH]1	Cav3 T inh -6.93

Bioassay records (PubChem BioAssay)
